# ChEMBL document CHEMBL3988442, “University of Dundee, Small-Polar-MMV Screening Library” (2021)
# Where “and” joins values, the source holds several entries; their conditions need not be identical. Equal values may be shown once. For some of these results: Entries with a potency or affinity are not part of this list.
# Columns and labels:
# Parameters in all cases: scale not given: direction of the effect not stated beside the values
# [1] = biological target: Protein translocase subunit SecA (Escherichia coli (strain K12)) (UniProt P10408); test: Assay to Identify E. coli SecA ATPase Inhibitors; format: functional; conditions: 30 µM
# Protein translocase subunit SecA (Escherichia coli (strain K12)), sequence (P10408 whole entry): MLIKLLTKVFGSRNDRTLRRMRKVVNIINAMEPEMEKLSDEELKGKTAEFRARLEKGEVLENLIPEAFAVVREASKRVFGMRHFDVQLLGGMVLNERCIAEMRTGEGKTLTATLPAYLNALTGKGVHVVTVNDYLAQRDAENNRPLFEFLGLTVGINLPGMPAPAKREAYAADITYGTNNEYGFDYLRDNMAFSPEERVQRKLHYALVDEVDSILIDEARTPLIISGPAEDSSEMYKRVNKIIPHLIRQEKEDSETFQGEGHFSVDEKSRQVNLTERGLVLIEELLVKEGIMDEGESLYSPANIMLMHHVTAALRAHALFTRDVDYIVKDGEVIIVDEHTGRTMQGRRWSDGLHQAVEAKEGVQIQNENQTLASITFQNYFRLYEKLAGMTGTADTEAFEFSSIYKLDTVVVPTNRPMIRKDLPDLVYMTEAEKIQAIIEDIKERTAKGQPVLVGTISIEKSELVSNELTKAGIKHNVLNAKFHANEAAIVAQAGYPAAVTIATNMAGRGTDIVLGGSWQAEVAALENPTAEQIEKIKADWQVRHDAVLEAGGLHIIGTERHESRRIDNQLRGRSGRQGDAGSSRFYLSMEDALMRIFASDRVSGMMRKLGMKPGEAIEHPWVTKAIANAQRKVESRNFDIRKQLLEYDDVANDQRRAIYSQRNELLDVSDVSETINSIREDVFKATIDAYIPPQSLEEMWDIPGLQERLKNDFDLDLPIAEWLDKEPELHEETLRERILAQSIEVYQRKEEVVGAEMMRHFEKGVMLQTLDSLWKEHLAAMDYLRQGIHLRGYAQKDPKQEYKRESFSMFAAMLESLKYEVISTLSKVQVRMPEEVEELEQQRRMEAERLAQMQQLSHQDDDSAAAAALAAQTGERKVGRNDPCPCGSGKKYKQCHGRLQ
# [2] = biological target: T1, Ubiquitin-activating enzyme e1, putative (Leishmania donovani (strain BPK282A1)) (UniProt E9BSI1); test: Leishmania donovani Ubiquitin Activating Enzyme (LdE1); format: functional; conditions: 30 µM
# T1 sequence (whole entry): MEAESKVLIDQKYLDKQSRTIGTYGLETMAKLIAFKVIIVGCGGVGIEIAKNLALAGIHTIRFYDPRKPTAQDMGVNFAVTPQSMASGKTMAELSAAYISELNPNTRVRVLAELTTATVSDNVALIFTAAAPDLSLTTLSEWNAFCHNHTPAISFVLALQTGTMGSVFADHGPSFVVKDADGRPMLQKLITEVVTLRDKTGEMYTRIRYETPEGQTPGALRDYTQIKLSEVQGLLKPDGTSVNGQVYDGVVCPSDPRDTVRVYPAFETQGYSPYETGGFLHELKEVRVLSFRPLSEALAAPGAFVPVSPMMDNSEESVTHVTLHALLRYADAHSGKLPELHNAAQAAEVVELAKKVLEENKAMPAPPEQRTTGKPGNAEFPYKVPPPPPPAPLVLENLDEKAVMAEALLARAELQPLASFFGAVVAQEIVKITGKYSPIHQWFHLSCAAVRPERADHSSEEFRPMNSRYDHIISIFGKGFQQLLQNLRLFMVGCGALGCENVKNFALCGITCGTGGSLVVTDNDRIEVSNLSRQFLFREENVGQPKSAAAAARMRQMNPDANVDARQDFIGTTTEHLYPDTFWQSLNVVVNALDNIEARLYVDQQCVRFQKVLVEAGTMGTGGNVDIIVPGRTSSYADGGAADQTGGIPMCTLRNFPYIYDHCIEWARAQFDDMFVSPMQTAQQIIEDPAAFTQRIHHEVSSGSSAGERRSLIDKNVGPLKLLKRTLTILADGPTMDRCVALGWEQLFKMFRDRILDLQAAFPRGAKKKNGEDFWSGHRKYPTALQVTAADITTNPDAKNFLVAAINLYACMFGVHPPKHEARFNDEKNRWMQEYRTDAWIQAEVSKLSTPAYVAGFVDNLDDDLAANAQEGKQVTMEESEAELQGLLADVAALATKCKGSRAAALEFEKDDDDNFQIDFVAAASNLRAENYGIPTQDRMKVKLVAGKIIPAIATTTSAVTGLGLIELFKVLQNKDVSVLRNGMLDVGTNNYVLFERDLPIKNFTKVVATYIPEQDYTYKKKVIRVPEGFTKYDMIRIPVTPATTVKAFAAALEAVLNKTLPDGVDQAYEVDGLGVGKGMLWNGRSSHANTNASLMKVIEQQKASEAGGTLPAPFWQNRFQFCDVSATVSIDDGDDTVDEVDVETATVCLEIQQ
# [3] = biological target: AMP-activated protein kinase, AMPK (Homo sapiens) (UniProt P54646+O43741+P54619+Q9UGJ0+Q9Y478+Q13131+Q9UGI9); test: AMP-dependent Kinase enzyme assay. An in vitro enzyme assay that detects ADP turnover that is directly proportional to AMPK activity. This uses naive AMPK that is activated during the assay with MK-8722; format: functional; conditions: 30 µM
# [4] = biological target: Sialic acid-binding Ig-like lectin 9 (Homo sapiens) (UniProt Q9Y336); test: Hs-Siglec9 ALPHAscreen SOP 20170721; conditions: 10 µM
# Sialic acid-binding Ig-like lectin 9 (Homo sapiens), sequence (Q9Y336 whole entry): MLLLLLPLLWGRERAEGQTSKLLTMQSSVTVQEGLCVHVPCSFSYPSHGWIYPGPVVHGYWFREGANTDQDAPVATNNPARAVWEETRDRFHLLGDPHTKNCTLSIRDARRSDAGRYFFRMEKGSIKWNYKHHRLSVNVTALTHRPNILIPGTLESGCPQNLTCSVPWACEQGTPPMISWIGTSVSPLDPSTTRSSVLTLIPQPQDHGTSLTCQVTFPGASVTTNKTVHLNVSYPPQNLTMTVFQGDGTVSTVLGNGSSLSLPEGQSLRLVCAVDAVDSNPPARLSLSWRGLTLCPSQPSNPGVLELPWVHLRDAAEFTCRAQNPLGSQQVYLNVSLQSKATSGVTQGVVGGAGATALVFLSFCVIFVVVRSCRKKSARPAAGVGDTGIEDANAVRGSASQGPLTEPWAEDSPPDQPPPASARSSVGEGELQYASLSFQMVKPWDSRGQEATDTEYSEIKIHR
# Trypanosoma cruzi = test: Trypanosoma cruzi phosphomannomutase and mannose-1-phosphate guanylyltransferase assay; format: functional; conditions: 10 µM
# [5] = biological target: T2, Arginase-2, mitochondrial (Homo sapiens) (UniProt P78540); test: in vitro enzyme assay to detect the production of urea directly proportional to the activity of Arginase II; format: functional; conditions: 33.3 µM; note: in the data most compounds retested in dose-response had high values
# T2 sequence (whole entry): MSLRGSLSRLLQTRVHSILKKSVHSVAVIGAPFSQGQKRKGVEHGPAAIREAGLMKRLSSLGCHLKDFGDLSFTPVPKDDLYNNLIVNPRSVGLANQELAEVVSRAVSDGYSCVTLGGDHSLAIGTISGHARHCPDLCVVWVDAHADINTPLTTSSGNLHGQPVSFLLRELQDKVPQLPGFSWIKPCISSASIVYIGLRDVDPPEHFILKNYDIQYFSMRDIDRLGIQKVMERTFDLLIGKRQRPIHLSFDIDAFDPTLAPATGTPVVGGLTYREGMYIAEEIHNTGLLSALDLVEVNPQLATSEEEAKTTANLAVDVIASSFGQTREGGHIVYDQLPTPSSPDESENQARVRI
# [6] = biological target: T3, Proteasome subunit beta (Trypanosoma cruzi) (UniProt O96673); test: Trypanosoma cruzi proteasome chymotrypsin-like activity (TcProtChymo) assay.; note: in the data most compounds retested in dose-response had high values; format: functional; conditions: 9.37 µM
# T3 sequence (whole entry): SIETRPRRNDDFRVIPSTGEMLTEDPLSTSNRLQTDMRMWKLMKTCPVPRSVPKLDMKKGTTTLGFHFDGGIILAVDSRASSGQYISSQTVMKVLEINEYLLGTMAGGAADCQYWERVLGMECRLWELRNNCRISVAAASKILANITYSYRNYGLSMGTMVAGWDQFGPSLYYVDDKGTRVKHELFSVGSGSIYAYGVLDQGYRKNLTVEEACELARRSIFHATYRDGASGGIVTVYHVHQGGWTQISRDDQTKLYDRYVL
# Homo sapiens = species on record: Homo sapiens; test: To identify inhibition of the IFN signalling (Jak-Stat) pathway via expression of an eGFP reporter gene under the control of an IFN-stimulated response element (ISRE) containing MxA promoter.; format: functional; conditions: 30 µM
# [7] = biological target: T4, Tyrosyl-tRNA synthetase, putative (Trypanosoma cruzi (strain CL Brener)) (UniProt Q4DSP6); test: Trypanosoma cruzi tyrosyl tRNA synthetase (TcYRS) _High Tyrosine SOP; format: functional; conditions: 30 µM; note: in the data most compounds retested in dose-response had high values
# T4 sequence (whole entry): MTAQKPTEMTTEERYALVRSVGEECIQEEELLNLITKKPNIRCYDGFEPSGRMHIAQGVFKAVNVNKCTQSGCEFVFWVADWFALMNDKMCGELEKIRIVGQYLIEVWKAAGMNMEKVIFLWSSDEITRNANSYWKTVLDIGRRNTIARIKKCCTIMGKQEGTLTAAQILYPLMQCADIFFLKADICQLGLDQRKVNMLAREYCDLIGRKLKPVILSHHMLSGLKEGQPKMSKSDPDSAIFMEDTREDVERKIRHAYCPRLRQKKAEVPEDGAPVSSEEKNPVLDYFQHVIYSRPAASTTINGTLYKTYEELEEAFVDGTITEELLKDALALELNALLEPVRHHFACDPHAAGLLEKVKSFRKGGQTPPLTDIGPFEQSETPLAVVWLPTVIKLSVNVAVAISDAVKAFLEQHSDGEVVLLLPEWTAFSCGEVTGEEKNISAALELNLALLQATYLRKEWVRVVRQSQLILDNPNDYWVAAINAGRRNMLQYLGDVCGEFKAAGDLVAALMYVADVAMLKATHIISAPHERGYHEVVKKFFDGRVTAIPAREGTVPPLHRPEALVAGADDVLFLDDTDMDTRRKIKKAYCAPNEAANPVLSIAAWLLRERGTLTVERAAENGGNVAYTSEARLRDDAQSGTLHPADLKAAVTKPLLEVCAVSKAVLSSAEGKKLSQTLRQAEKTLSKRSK
# [8] = biological target: T4, Tyrosyl-tRNA synthetase, putative (Trypanosoma cruzi (strain CL Brener)); test: Trypanosoma cruzi tyrosyl tRNA synthetase (TcYRS) SOP; format: functional; conditions: 30 µM
# [9] = biological target: Chromo domain-containing protein 1 (Saccharomyces cerevisiae (strain ATCC 204508 / S288c) (Baker's yeast)) (UniProt P32657); test: ScCHD-1 Enzyme Inhibition Assay; format: functional; conditions: 30 µM; note: in the data most compounds retested in dose-response had high values
# Chromo domain-containing protein 1 (Saccharomyces cerevisiae (strain ATCC 204508 / S288c) (Baker's yeast)), sequence (P32657 whole entry, the tested form may be a part): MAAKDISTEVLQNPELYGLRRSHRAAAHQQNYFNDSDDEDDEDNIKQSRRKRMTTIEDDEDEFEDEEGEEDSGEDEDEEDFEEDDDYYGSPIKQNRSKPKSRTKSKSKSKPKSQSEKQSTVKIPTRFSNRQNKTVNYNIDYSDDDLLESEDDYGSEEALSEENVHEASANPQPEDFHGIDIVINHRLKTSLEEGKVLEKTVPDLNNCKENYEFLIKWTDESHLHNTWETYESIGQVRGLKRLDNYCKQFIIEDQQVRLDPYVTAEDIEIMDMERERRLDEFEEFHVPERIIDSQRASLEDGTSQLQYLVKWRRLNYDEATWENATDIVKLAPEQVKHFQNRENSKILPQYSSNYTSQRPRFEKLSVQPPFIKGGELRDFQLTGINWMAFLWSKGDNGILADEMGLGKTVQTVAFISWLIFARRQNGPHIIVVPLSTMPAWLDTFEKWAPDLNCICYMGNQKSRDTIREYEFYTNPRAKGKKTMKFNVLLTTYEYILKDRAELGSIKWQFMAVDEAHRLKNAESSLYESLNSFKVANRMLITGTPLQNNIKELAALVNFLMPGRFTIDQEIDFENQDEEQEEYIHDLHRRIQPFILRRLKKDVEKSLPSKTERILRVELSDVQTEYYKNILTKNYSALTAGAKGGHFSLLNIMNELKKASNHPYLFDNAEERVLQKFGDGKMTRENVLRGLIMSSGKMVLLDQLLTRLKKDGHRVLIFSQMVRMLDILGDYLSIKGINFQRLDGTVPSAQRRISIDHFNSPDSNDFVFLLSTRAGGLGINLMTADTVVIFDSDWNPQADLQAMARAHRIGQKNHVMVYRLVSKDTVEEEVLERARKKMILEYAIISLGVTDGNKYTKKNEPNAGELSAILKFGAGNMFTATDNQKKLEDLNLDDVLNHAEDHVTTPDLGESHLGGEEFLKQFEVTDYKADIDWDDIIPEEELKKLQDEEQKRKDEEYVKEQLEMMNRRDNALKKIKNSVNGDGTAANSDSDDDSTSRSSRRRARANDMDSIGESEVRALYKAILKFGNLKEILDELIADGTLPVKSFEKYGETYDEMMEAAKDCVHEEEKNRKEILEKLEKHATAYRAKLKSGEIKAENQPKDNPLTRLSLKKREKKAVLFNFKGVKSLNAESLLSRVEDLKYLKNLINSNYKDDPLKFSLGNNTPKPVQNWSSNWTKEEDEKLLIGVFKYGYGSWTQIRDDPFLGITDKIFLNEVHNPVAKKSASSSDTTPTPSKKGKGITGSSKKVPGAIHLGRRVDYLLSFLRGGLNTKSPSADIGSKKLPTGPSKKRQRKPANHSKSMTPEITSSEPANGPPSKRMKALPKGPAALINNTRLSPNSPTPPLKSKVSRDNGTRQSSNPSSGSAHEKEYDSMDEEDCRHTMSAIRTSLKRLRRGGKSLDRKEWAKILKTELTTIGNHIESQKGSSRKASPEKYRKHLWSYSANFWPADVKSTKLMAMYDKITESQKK
# N/A = test: Trypanosoma cruzi proteasome luciferase counter-screen; format: functional; conditions: 9.37 µM
SMILES,Percent Effect [1] [%],Percent Effect [2] [%],Percent Effect [3] [%],Percent Effect [4] [%],Percent Effect (Trypanosoma cruzi) [%],Percent Effect [5] [%],Percent Effect [6],Percent Effect (Homo sapiens) [%],Percent Effect [7] [%],Percent Effect [8] [%],Percent Effect [9] [%],Percent Effect (N/A)
CCn1ncnc1C(C)NC(=O)C1CCN(C(=O)COC)CC1 (stereo not drawn),-7.01,8.11,-1.09,0.673,-0.489,4.22,9.19%,1.26,10.8,18.5,-2.43,
Cc1cnn(CC2CN(Cc3cccc(OCC(N)=O)c3)CCO2)c1 (stereo not drawn),-3.33,-5.2,0.653,4.26,-7.3,5.34,-2.53%,23.4,3.88,-2.44,1.45,
Cc1oc(-c2nc(C#N)c(N(C)C)o2)cc1S(=O)(=O)N1CCCC1,-3.98,4,-2.67,8.99,2.75,-7.92,17.2%,-8.23,1.06,10.3,-0.712,
O=C1OCCN1CCOc1nc(-c2ccccc2Cl)no1,-6.78,16.4,-3.77,15.8,4.7,8.64,12.1%,7.15,5.38,12.5,-6.2,
CC(C)COC(C)C(=O)NCc1cc(F)cc(F)c1 (stereo not drawn),-1.7,2.6,8.53,10.1,1.47,2.32,-0.728%,21.9,2.86,2.35,-5.87,
CC(=O)N1CC[C@H]2OCC[C@@H](C(=O)N3CCCCO3)[C@@H]2C1,-2.31,12,-3.03,10.7,-1.97,-8.63,15%,-4.45,4.23,12.8,-7.82,
O=C(Nc1cccc(OCc2ccc(F)cc2)c1)C1COCCO1 (stereo not drawn),-4.66,-8,0.674,-3.67,-1.27,1.04,14.3%,5.69,-8.2,-3.7,-0.73,
COC[C@@]12CCO[C@@H]1CCN(Cc1ccccc1F)C2,-2.12,11,-5.09,8.1,5.75,-2.79,10.5%,3.87,4.17,8.64,-4.87,
Cc1nc(CN2CCOC(CNc3cccnn3)C2)oc1C (stereo not drawn),-1.3,0,-22.1,-5.8,0.283,28.9,30.6% and 26.7% and 36.4%,11.3,2.46,-8.64,-0.197,11.3% and 10.2%
Cc1ccc(S(=O)(=O)N2CCc3nc(C4CCNCC4)ncc3C2)cc1,-3.69,9.46,-15.7,1.15,2.77,-4.41,21.6% and 22.5% and 38.9%,9.56,17.2,24.7,-21.4,8.48% and 9.51%
O=C(NCCc1cccc(F)c1)NCC(O)c1cccc(F)c1 (stereo not drawn),-2.56,5.41,4.6,6.95,1.04,1.6,7.93%,10.8,8.37,23.5,-3.01,
COc1ccc(CN2CCC3(CC2)CCN(c2ncccn2)CC3)cc1,-2.42,2.7,0.552,4.9,5.57,8.6,1.29%,-26.6,0,5.13,6.6,
CC(C)c1noc(C(C)N2CCN(Cc3ccccc3C#N)CC2)n1 (stereo not drawn),-0.614,-2.63,-8.38,2.79,4.58,-2.52,3.81%,10.1,-3.45,3.7,2.36,
Cc1ccc(NC(=O)N2CCOC(C)C2)cc1Cl (stereo not drawn),-0.48,16.4,-5.38,4.84,2.58,-6.39,26.6%,10.5,7.29,21,-3.19,
O=C(C1CCN(c2snc3ccccc23)CC1)N1CCCCCC1,1.1,24.1,2.83,-3.46,-0.923,-4.52,13.7%,59.6,5.21,7.59,-21.3,
O=C(NCC1CC1)Nc1cccc(N2CCN(CC3CC3)CC2)c1,-6.91,13.5,-7.28,31.9,5.38,1.24,6.78%,-5.11,3.23,16.1,-13.1,
CSC(C)C(=O)NCCCc1cc(N)n(-c2ccccc2)n1 (stereo not drawn),-3.19,-5.48,16.9,-3.4,-2.15,-12.3,74.4% and 84.2% and 83.7%,14.8,-1.07,0,-2.72,46.1% and 47.4%
CCOC(=O)CCCNC(=O)CN1CCN(c2ncccn2)CC1,-2.22,7.79,-1.07,5.04,-3.64,-112,17.5%,2.75,5.38,8.64,-0.631,
O=C(NS(=O)(=O)c1ccccc1Cl)c1cccc2c1OCCO2,-5.38,5.48,-3.79,16.7,3.53,8.64,10.7%,7.24,-10.8,-10,96.7,
COCCOc1ccc(NC(=O)N2CCCC2c2ccncc2)cn1 (stereo not drawn),-2.75,0,2.9,5.29,2.64,-1.47,12.8%,11.5,1.91,0,-22.2,
